Experimental data from PubChem BioAssay.
Activity calls are given as the source filed them. Unless noted, the rule behind the calls is not given here.

Tests used:
[1] = HepG2 liver cancer cell viability effects, profiling panel, resazurin fluorescence, 24 h, PK04 Diversity Set (AID 1172); details: higher = more signal; note: test concentration not given here
[2] = basal S. cerevisiae growth modulation, no modifier, primary screen, OD600, strain BY4716, 24 h, basal condition (AID 1173); details: OD600, 24 h, higher = more signal, called active from +8 up or from −8 down
[3] = MM1S myeloma cell viability, profiling panel, resazurin fluorescence, basal, 24 h, PK04 Diversity Set (AID 1174); details: higher = more signal, called active from +8 up or from −8 down;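 note: MM1S multiple myeloma cell line; test concentration not given here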
[4] = target: Dihydroorotate dehydrogenase (quinone), mitochondrial (Plasmodium falciparum (isolate 3D7)) (UniProt Q08210); test: PfDHODH enzyme inhibitors, primary screen, biochemical, C-terminal His tag, absorbance 600 nm (AID 1175); details: DCIP absorbance 600 nm, higher = more signal, called active from +8 up or from −8 down;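 note: recombinant parasite enzyme with a five histidine tag at its C terminus; test concentration not given here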
Sequence of Dihydroorotate dehydrogenase (quinone), mitochondrial (Plasmodium falciparum (isolate 3D7)) (Q08210 whole entry, looked up): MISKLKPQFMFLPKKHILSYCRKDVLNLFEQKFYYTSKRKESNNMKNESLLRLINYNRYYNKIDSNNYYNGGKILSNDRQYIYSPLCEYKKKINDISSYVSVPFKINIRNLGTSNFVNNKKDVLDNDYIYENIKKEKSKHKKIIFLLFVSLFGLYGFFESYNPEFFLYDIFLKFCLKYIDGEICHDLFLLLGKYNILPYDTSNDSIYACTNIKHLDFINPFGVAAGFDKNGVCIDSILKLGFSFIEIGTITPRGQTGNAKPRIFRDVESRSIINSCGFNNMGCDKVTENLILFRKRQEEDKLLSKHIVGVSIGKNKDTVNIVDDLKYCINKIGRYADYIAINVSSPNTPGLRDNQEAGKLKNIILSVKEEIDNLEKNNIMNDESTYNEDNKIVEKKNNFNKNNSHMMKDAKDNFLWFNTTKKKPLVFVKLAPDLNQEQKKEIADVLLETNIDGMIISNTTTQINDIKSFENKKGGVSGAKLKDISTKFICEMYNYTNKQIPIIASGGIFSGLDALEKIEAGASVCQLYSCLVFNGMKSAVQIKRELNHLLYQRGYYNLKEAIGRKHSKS

[5] = P. aeruginosa biofilm formation inhibitors, primary screen, strain PAO1, LB-PBS medium, absorbance 600 nm (AID 1176); note: test concentration not given here; details: P. aeruginosa PAO1 growth/biofilm, A600, 12 h; higher = more signal
[6] = S. cerevisiae RM11-1a growth modifiers, primary screen, strain RM11-1a, OD600, basal, 24 h (AID 1177); details: OD600, 24 h, higher = more signal, called active from +8 up or from −8 down;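 note: cultures grown under basal conditions with no added stressor; test concentration not given here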
[7] = E. coli acrAB mutant growth effects, primary screen, E. coli filamentation inducers, strain DRC39, OD650, 24 h (AID 1178); details: higher = more signal, called active from +8 up or from −8 down;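 note: growth measured as culture turbidity by optical density at 650 nm; test concentration not given here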
[8] = E. coli acrAB mutant growth effects, primary screen, E. coli filamentation inducers, strain DRC39, OD650, 48 h (AID 1179);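 note: screen aims at cell division blockers that make cells filament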; details: E. coli DRC39 delta-acrAB growth, higher = more signal, called active from +8 up or from −8 down
[9] = RPMI8226 myeloma cell viability, profiling panel, resazurin fluorescence, basal, 24 h, PK04 Diversity Set (AID 1180); details: higher = more signal;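 note: RPMI8826 multiple myeloma cell line at 5000 cells per well; test concentration not given here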
[10] = target: E3 ubiquitin-protein ligase XIAP (Homo sapiens) (UniProt P98170); test: XIAP binders, primary screen, biophysical, small-molecule microarray, fluorescence 635 nm (AID 1181); details: small-molecule microarray binding, higher = more signal;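 note: score merges 667 nm emission and signal to noise over triplicate slides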
Sequence of E3 ubiquitin-protein ligase XIAP (Homo sapiens) (P98170 whole entry, looked up): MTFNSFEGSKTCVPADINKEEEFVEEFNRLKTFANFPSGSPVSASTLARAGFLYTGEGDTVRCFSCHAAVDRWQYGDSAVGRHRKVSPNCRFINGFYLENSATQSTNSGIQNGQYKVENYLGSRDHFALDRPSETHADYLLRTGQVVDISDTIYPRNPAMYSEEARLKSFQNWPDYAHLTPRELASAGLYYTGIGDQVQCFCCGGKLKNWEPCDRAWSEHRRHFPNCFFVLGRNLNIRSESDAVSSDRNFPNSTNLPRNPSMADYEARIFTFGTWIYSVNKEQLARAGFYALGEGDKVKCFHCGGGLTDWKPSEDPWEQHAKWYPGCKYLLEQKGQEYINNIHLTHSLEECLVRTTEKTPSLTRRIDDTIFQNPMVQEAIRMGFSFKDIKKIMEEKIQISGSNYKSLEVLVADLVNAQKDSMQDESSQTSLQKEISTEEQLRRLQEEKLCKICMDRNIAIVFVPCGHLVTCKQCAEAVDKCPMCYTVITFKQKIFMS

SMILES | z-score [1] | z-score [2] | z-score [3] | composite z-score [4] | z-score [5] | z-score [6] | z-score [7] | z-score [8] | z-score [9] | composite z-score [10]
COc1ccc(OC[C@H]2Cc3c(-c4ccccc4)nc4c(c3CO2)CN(CCOc2ccccc2)CC4)cc1 | -0.376 | -2.37 (inactive) | -0.0593 (inactive) | -3.16 (inactive) | -0.765 (inactive) | -0.314 (inactive) | -1.17 (inactive) | -0.458 (inactive) | 0.578 | -0.111
COc1ccc([Si](C)(C)[C@@H]2[C@@H](CC(=O)N3CCC[C@H]3CO)O[C@]3(C(=O)N(Cc4cccc(N5CCC5=O)c4)c4ccccc43)[C@H]2C)cc1 | -1.1 | -0.0905 (inactive) | -2.64 (inactive) | -3.15 (inactive) | 1.19 (inactive) | 1.03 (inactive) | 0.52 (inactive) | 0.388 (inactive) | -3.51 | -0.152
COc1ccc(O[C@H]2C=C[C@@H](c3ccccc3)O[C@@H]2COC(=O)CCC(C)=NOCC[C@@H]2C=C[C@H](OC(C)=O)[C@@H](COC(C)=O)O2)cc1 | 0.453 | 1.51 (inactive) | 0.595 (inactive) | -0.64 (inactive) | -0.455 (inactive) | 0.893 (inactive) | 0.265 (inactive) | -0.0862 (inactive) | 0.485 | 0.388
COc1ccc(O[C@H]2C=C[C@@H](c3ccccc3)O[C@@H]2CON=C[C@@H](C)[C@H](OCc2ccccc2)C(C)C)cc1 | -0.821 | 0.742 (inactive) | -1.69 (inactive) | -0.896 (inactive) | -0.348 (inactive) | 0.443 (inactive) | 0.335 (inactive) | 1.01 (inactive) | -0.854 | 0.144
CO[C@@H]1COC(=O)[C@@H]2CCCN2C(=O)[C@@H](C)COC(=O)[C@H](COCc2ccccc2)NC(=O)CC=C[C@H]1C | -0.327 | 0.185 (inactive) | -0.722 (inactive) | -0.241 (inactive) | -0.455 (inactive) | 0.549 (inactive) | -0.489 (inactive) | -1.98 (inactive) | -0.228 | -0.153
COc1ccc(O[C@H]2C=C[C@@H](c3ccccc3)O[C@@H]2COC(=O)N2CCCCC2)cc1 | 0.54 | 0.666 (inactive) | 0.0872 (inactive) | 0.0964 (inactive) | -0.139 (inactive) | -0.499 (inactive) | 0.396 (inactive) | 0.349 (inactive) | 0.883 | -0.234
Cc1cc(C)c(-c2cc([C@H](C)ON=C3[C@H]4CCn5c(=O)n(-c6ccccc6)c(=O)n5[C@H]4[C@H](O)[C@@H]4O[C@H]34)on2)c(C)c1 | -0.991 | -0.752 (inactive) | -1.89 (inactive) | -0.297 (inactive) | -0.242 (inactive) | 0.615 (inactive) | 0.663 (inactive) | 0.421 (inactive) | -2.22 | -0.196
CO[C@H]1O[C@H](CO)[C@@H](OC(=O)Nc2ccc3c(c2)OCO3)[C@H](OC(=O)Nc2ccccc2-c2ccccc2)[C@@H]1OC(=O)Nc1ccccc1-c1ccccc1 | -0.659 | 1.42 (inactive) | -0.443 (inactive) | 0.237 (inactive) | 1.14 (inactive) | 2.33 (inactive) | -0.243 (inactive) | -0.0545 (inactive) | -0.427 | 0.28
NCCCCCNC(=O)[C@@H]1C[C@@H]2C(=O)N3CCC[C@H]3C(=O)N2[C@@H]1c1cccc(OCCO)c1 | 0.0359 | -0.582 (inactive) | 0.199 (inactive) | -0.801 (inactive) | -0.226 (inactive) | -0.914 (inactive) | 0.0544 (inactive) | -0.109 (inactive) | -0.0506 | 0.522
COc1ccc(COC(=O)NN=C2C[C@@H](O)[C@@H](O)[C@@H]3[C@@H]4C(=O)N(c5ccc(F)cc5F)C(=O)[C@@H]4CC[C@@H]23)cc1 | 0.631 | 0.64 (inactive) | 0.527 (inactive) | 0.0922 (inactive) | -0.176 (inactive) | 0.968 (inactive) | 0.583 (inactive) | 0.644 (inactive) | 0.635 | -0.173
COCCOC(=O)N1C(=O)[C@@]2(c3ccccc31)[C@H](C(N)=O)[C@H]1C(=O)O[C@H](c3ccccc3)[C@H](c3ccccc3)N1[C@@H]2c1ccccc1OCCO | -1.23 | 0.225 (inactive) | -2.56 (inactive) | 0.692 (inactive) | 0.517 (inactive) | 1.63 (inactive) | 0.201 (inactive) | -0.158 (inactive) | -4.25 | 0.209
CCCNC(=O)[C@@H]1c2ccccc2C(=O)N(Cc2ccccc2Cl)[C@H]1c1ccc(CO)cc1 | 1.44 | -0.768 (inactive) | 0.496 (inactive) | -0.227 (inactive) | -0.217 (inactive) | 0.251 (inactive) | 0.812 (inactive) | 0.829 (inactive) | 1.45 | -0.078
C=CC[C@@H]1C=C[C@H](ON=C[C@@H](OC)[C@H](C)C=CCC(=O)OC)[C@@H](CO)O1 | -0.266 | -0.54 (inactive) | -0.709 (inactive) | 0.217 (inactive) | -0.537 (inactive) | 1.17 (inactive) | 0.456 (inactive) | 0.732 (inactive) | -0.707 | 0.32
